Where “and” joins values, the source holds several entries; their conditions need not be identical. Equal values may be shown once. More than one record can exist for a structure, and the calls need not agree. Calls of active or inactive are those of the source.

The nature of experiment [1]: E. coli DRC41 culture turbidity changes, primary screen, E. coli filamentation inducer project, strain DRC41, OD650, 48 h (AID 1152).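 Further: E. coli MC1000 strain DRC41 lacking acrAB efflux pump and sulA.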 The following applies: E. coli DRC41 (acrAB sulA), higher = more signal, called active from +8 up or from −8 down.
The nature of experiment [2]: small-molecule binders of probe aLefty1, primary screen, biochemical, small-molecule microarray, 635/667 nm fluorescence (AID 1153).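 Further: score merges spot fluorescence with signal-to-noise ratio from the scanned slide images.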 The following applies: higher = more signal.
Experiment [3] can be described thus: PSAC antagonists in infected red cells, primary screen, cell-based, P. falciparum Indochina, OD700, 1 h (AID 1154). The following applies: P. falciparum Indochina infected RBC osmotic lysis, higher = more signal, called active from +8 up or from −8 down.
Experiment [4] can be described thus: PSAC antagonists in infected red cells, primary screen, cell-based, P. falciparum Indochina, OD700, 2 h (AID 1155).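 Further: lysis reports solute entry through the parasite surface anion channel PSAC; channel blockers reduce lysis of infected cells.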 The following applies: P. falciparum Indochina infected erythrocytes, osmotic lysis OD700; higher = more signal, called active from +8 up or from −8 down.
The nature of experiment [5]: osmotic lysis modulators in infected erythrocytes, primary screen, PSAC antagonist project, cell-based, P. falciparum Indochina, OD700, 3 h (AID 1156). The following applies: higher = more signal, called active from +8 up or from −8 down.
A short description of experiment [6]: PSAC antagonists in infected red cells, primary screen, cell-based, P. falciparum Indochina, OD700, 18 h (AID 1157). The following applies: P. falciparum Indochina infected erythrocytes, osmotic lysis OD700, 18 h; higher = more signal, called active from +8 up or from −8 down.
The nature of experiment [7]: modulators of S6 phosphorylation in cells, primary screen, cell-based, A549, cytoblot, luminescence, serum-stimulated (AID 1158).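 Further: serum-stimulated A549 lung adenocarcinoma cells; signal is phosphorylated S6 detected by cytoblot immunostaining with HRP secondary.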 The following applies: A549 phospho-S6 cytoblot, 5 h, higher = more signal.
The target in experiment [8] is NADPH oxidase 2 (Homo sapiens) (UniProt P04839). The experiment is described as follows: NOX2-dependent H2O2 signal modulators, primary screen, NOX inhibitor project, cell-based, HEK293-NOX2, PMA-stimulated, Amplex Red fluorescence (AID 1159). Further: test concentration not given here. The following applies: 45 min, higher = more signal, called active from +8 up or from −8 down.
NADPH oxidase 2 (Homo sapiens), sequence (P04839 whole entry, looked up): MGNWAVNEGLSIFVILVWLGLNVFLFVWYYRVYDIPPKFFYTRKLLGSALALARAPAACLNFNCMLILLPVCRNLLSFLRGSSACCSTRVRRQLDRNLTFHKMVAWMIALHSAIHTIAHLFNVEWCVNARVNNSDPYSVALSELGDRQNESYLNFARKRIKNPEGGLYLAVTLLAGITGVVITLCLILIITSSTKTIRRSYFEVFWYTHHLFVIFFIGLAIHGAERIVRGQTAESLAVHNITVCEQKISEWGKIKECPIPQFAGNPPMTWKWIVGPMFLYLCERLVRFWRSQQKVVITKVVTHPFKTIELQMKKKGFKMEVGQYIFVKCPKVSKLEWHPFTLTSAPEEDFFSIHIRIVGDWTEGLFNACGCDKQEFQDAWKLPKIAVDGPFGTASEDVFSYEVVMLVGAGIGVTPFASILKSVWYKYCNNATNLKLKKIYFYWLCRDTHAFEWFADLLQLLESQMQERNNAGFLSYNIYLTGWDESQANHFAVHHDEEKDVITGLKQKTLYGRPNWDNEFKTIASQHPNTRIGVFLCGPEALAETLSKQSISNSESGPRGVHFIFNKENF
The target in experiment [9] is NADPH oxidase 4 (Homo sapiens) (UniProt Q9NPH5). The experiment is described as follows: NOX4-dependent H2O2 signal modulators, primary screen, NOX inhibitor project, cell-based, HEK293-NOX4, tetracycline-induced, Amplex Red fluorescence (AID 1160). The following applies: 45 min, higher = more signal, called active from +8 up or from −8 down.
NADPH oxidase 4 (Homo sapiens), sequence (Q9NPH5 whole entry, looked up): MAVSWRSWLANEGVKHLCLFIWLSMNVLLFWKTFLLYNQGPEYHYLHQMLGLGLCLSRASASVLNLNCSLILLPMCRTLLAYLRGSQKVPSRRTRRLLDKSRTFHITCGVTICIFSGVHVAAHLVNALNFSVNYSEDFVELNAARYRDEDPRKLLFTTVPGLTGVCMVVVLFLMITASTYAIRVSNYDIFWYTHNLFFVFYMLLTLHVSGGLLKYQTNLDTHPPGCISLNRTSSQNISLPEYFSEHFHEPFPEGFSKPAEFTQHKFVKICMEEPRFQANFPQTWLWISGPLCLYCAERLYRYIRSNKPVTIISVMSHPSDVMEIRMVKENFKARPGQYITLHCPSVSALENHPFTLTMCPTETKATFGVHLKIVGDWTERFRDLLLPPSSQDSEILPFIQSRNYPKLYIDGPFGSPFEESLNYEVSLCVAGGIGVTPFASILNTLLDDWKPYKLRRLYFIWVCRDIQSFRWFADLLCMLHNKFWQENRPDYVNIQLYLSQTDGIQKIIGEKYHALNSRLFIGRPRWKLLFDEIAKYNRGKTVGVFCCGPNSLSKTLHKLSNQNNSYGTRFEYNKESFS
Experiment [10] concerns the target NADPH oxidase 5 (Homo sapiens) (UniProt Q96PH1). The experiment can be described thus: NOX5-dependent H2O2 signal modulators, primary screen, NOX inhibitor project, cell-based, HEK293-NOX5, Amplex Red fluorescence (AID 1161). The following applies: HEK293-NOX5, ionomycin, 45 min, higher = more signal.

NADPH oxidase 5 (Homo sapiens), sequence (Q96PH1 whole entry, looked up): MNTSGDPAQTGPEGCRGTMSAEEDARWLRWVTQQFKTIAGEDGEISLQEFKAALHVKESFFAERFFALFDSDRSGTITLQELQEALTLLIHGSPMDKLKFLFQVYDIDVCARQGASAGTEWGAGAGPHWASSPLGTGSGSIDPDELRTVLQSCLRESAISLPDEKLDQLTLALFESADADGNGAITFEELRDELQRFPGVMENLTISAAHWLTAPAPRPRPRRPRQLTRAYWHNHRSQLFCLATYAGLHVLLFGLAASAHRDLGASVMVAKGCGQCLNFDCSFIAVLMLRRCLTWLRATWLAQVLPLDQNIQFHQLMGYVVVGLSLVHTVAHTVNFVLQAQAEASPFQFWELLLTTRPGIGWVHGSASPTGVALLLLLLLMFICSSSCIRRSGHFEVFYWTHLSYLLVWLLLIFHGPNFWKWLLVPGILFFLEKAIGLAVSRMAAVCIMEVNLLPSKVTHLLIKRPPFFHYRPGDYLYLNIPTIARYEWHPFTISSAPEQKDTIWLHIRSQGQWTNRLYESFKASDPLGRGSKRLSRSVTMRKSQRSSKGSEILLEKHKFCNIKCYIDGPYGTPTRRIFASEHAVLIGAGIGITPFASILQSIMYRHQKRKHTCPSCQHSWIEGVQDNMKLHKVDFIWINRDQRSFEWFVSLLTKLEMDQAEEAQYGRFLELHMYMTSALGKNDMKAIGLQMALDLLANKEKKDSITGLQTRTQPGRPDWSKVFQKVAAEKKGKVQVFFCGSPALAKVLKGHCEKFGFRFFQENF

With `C=CC[C@@H](O)c1ccc(O)c(F)c1`, the z-score is -0.024 (inactive) and 1.7 (inactive) in experiment [1]; 0.92 (inactive) and -0.126 (inactive) in experiment [3]; 0.574 (inactive) and -1.54 (inactive) in [4]; -0.0619 (inactive) and -1.38 (inactive) in [5]; 0.476 (inactive) and -2.12 (inactive) in [6]; 0.0996 and 0.266 in experiment [7]. Also, the z-score in experiment [8] is -0.896 (inactive) and -0.237 (inactive); in experiment [9] it was -1.46 (inactive) and 0.42 (inactive); in experiment [10], -0.436 and 0.271. Besides, the composite z-score in experiment [2] was -0.216 and -0.0449.

Regarding `CC(C)[Si]1(C(C)C)OCc2cc(CCCc3cc4c(c(CCc5ccccc5)n3)[Si](C(C)C)(C(C)C)OC4)nc(CCc3ccccc3)c21`, the z-score in [1] is 2.34 (inactive) and -0.836 (inactive); in [3], 1.1 (inactive) and 0.221 (inactive); in experiment [4], -0.712 (inactive) and -0.436 (inactive); in experiment [5], -1.01 (inactive) and -0.355 (inactive); in experiment [6] it was -0.788 (inactive) and -0.406 (inactive); in experiment [7], 0.0671 and -0.999. For the same molecule, the z-score is 1.5 (inactive) and 0.412 (inactive) in experiment [8]; 0.0233 (inactive) and 0.608 (inactive) in [9]; -2.98 and -0.0908 in experiment [10]. In experiment [2], the composite z-score was -0.147 and -0.192.

As for `O=C1NC(=O)C2C1C=CC(C(O)c1ccc([N+](=O)[O-])cc1)N2Nc1ccc(Cl)cc1Cl` (stereo not given), the z-score in [1] was 0.302 (inactive) and 1.01 (inactive); in [3], 9.67 (active) and 3.11 (inactive); in [4], 0.913 (inactive) and 0.168 (inactive); in [5] it was 0.538 (inactive) and -0.138 (inactive); in experiment [6], -0.988 (inactive) and -1.28 (inactive); in experiment [7] it was 0.474 and 0.7. Also, the z-score in experiment [8] was 0.313 (inactive) and 0.609 (inactive); in [9], -5.29 (inactive) and -4.55 (inactive); in experiment [10], -1.98 and -1.75. For the same molecule, the composite z-score in experiment [2] was 0.134 and 0.623.

For `C[C@@H]1CC[C@H]2C(=O)NC[C@@H](O)CN2[C@H]1c1ccc(Br)cc1`, the z-score is -1.08 (inactive) and -0.445 (inactive) in experiment [1]; 0.211 (inactive) and -0.0955 (inactive) in [3]; -0.0378 (inactive) and 0.0974 (inactive) in experiment [4]; -0.114 (inactive) and -0.125 (inactive) in [5]; -0.218 (inactive) and 0.0277 (inactive) in experiment [6]; 0.53 and -0.753 in experiment [7]. Also, the z-score in [8] is -0.807 (inactive) and 0.12 (inactive); in experiment [9], 0.283 (inactive) and 0.229 (inactive); in experiment [10] it was 0.646 and 0.135. Besides, the composite z-score in experiment [2] is -0.426 and -0.017.

In the case of `CCOC(=O)[C@@H]1CC=C2CC1C(=O)N1CCC[C@@H]1[C@H]2O[Si](C)(C)C(C)(C)C` (stereo not given in full), the z-score in experiment [1] is -1.02 (inactive) and -0.796 (inactive); in [3], -0.0845 (inactive) and 0.699 (inactive); in experiment [4] it was -0.474 (inactive) and 0.0056 (inactive); in experiment [5], -0.495 (inactive) and 0.882 (inactive); in experiment [6] it was -0.0374 (inactive) and 0.133 (inactive); in [7] it was 0.308 and -0.0299. Besides, the z-score in experiment [8] is -0.0861 (inactive) and -0.161 (inactive); in experiment [9], 1.2 (inactive) and -0.116 (inactive); in experiment [10], -1.02 and -2.48. Further, in experiment [2], the composite z-score was -0.199 and -0.417.

As to `CC(CO)N1C(=O)[C@@H]2C3C(=O)OCCC=C[C@H]3OC23C=CCN(c2ccc(Cl)cc2)C(=O)[C@@H]13` (stereo not given in full), the z-score is -0.0529 (inactive) and -0.655 (inactive) in experiment [1]; 0.725 (inactive) and 3.92 (inactive) in [3]; 1.02 (inactive) and 0.352 (inactive) in experiment [4]; 0.741 (inactive) and 0.968 (inactive) in experiment [5]; 0.817 (inactive) and 0.0372 (inactive) in experiment [6]; -0.7 and -0.574 in experiment [7]. The z-score in experiment [8] was 1.59 (inactive) and 1.47 (inactive); in experiment [9] it was 1.03 (inactive) and 1.11 (inactive); in [10], 2.46 and 2.5. Further, the composite z-score in experiment [2] was -0.142 and 0.422.

For the molecule `C=CCN(Cc1ccccc1)C(=O)C1N(CCOCCO)C(=O)C2C(C(=O)O)C3C=CC21O3` (stereo not given), the z-score was 2.01 (inactive) and 0.924 (inactive) in [1]; -0.451 (inactive) and 0.417 (inactive) in experiment [3]; -1.31 (inactive) and -0.103 (inactive) in experiment [4]; -1.39 (inactive) and -0.519 (inactive) in experiment [5]; -1.71 (inactive) and 0.0394 (inactive) in [6]; 0.506 and 0.245 in [7]. The z-score in [8] was 1.22 (inactive) and 0.583 (inactive); in [9], -0.586 (inactive) and -2.52 (inactive); in [10], 0.93 and -0.825. In addition, the composite z-score in experiment [2] is 0.0429 and 0.101.

`CCOC(=O)c1ccc(NC(=O)O[C@H]2[C@H](OC(=O)Nc3ccccc3)[C@@H](OC(=O)Nc3ccccc3)[C@@H](OC)O[C@@H]2CO)cc1`: the z-score in experiment [1] is -1.16 (inactive) and -0.655 (inactive); in [3], 5.55 (inactive) and 14.7 (active); in [4], 1.05 (inactive) and 2.32 (inactive); in experiment [5], 0.199 (inactive) and 1.28 (inactive); in experiment [6], 0.764 (inactive) and 0.888 (inactive); in experiment [7], 0.139 and 0.0102. Moreover, the z-score in experiment [8] is 0.0131 (inactive) and -4.33 (inactive); in [9] it was -0.578 (inactive) and -1.01 (inactive); in experiment [10] it was -0.851 and -1.69. The composite z-score in experiment [2] was 0.507 and 0.394.

Turning to `Cc1ccc(S(=O)(=O)OC[C@@H]2CN3[C@@H](CC[C@@H](C)[C@@H]3c3ccc(Br)cc3)C(=O)O2)cc1`, the z-score is 0.0029 (inactive) and -0.348 (inactive) in experiment [1]; 2.52 (inactive) and 4.44 (inactive) in experiment [3]; 0.0068 (inactive) and 1.78 (inactive) in experiment [4]; -0.414 (inactive) and 0.812 (inactive) in [5]; -0.0954 (inactive) and 0.932 (inactive) in [6]; -0.834 and 0.119 in [7]. Besides, the z-score in experiment [8] is 1.24 (inactive) and 0.787 (inactive); in [9], 0.37 (inactive) and -0.0143 (inactive); in [10] it was 0.0798 and 0.702. In addition, the composite z-score in [2] was -0.134 and -0.144.

The record behind these values is PubChem BioAssay.
